Assay results: PubChem BioAssay
Results filed as inconclusive are left out. Calls of active or inactive are those of the source.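 How the source made its calls, unless noted: active means normalized viability below 100% at a tested concentration; inactive means the rest.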

Columns and labels:
[1] = growth inhibition of DIPG glioma cells, dose response, cell-based, SU-DIPG-XVII, MIPE5.0, CellTiter-Glo, qHTS (AID 1347060; cut-off not given, nearly all actives have AC50 up to about 26 µM;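 further: cells exposed to compound for 48 hours before viability readout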); conditions: SU-DIPG-XVII viability, CellTiter-Glo ATP luminescence
[2] = growth inhibition of DIPG glioma cells, dose response, cell-based, JHH-DIPG-1, MIPE4.0, CellTiter-Glo, qHTS (AID 1347062; cut-off not given, nearly all actives have AC50 up to about 27 µM;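 on AC50: cells exposed to compound for two days before readout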); conditions: JHH-DIPG-1 viability, CellTiter-Glo ATP luminescence
[3] = growth inhibition of DIPG glioma cells, dose response, cell-based, SU-DIPG-IV, MIPE4.0, CellTiter-Glo, qHTS (AID 1347063; cut-off not given, nearly all actives have AC50 up to about 30 µM;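 further: compound exposure lasted 48 hours before the viability readout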); conditions: SU-DIPG-IV viability, CellTiter-Glo ATP luminescence
[4] = viability loss in pontine glioma line – cell-based, SU-DIPG-XXV, MIPE5.0, CellTiter-Glo, qHTS, dose response (AID 1347065; cut-off not given, nearly all actives have AC50 up to about 26 µM;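 further: cells exposed to compound for 48 hours before ATP readout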); conditions: CellTiter-Glo ATP luminescence
[5] = JHH-DIPG-1 glioma cell viability, MIPE5.0 library, CellTiter-Glo luminescence, qHTS (AID 1347067; cut-off not given, nearly all actives have AC50 up to about 26 µM;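 further: cells exposed to compound for 48 hours before readout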); conditions: JHH-DIPG-1 glioma viability, CellTiter-Glo ATP luminescence
[6] = SU-DIPG-XXV glioma cell viability, MIPE5.0 library, qHTS (AID 1347068; cut-off not given, nearly all actives have IC50 up to about 30 µM;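 further: cells exposed to compound for 48 hours before viability readout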)
[7] = sensitizers of A549 cells to miR-34 induction, primary screen, imaging, A549 dox-inducible miR-34, nuclei and caspase counts (AID 1347080;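 active means compounds whose cell count with miR-34 switched on is under 0.7 times the count with it off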); conditions: A549 miR-34 inducible, Hoechst nuclei count, 48 h
[8] = modifiers of HSF1 nuclear foci, imaging, Selleck Cancer Library (AID 1347162; in the data active means plate-normalised HSF1 focus index below about 0.46); conditions: human cells, at 10 µM; SSMD: measured here: HSF1 foci SSMD mean; cell count: measured here: cell number; plate-normalised HSF1 focus index: stronger effect = lower value
[9] = survival rescue of mitochondrial mutant cells in low glucose, primary screen, MELAS cybrids, Rieske KO mouse fibroblasts, CellTiter-Glo (AID 1508586;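 active means mean z-score across replicates of 1.96 or higher in either the MELAS or the Rieske mutant cell line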;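 further: z relative to plate mean and SD of compound and empty wells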)
[10] = ovarian cancer cell viability with rucaparib, profiling panel, oncology-focused library, rucaparib conditional (AID 1508598); conditions: patient-derived ovarian cancer cells, CellTiter-Glo viability, 144 h, stronger effect = lower value

O=C1NC(=O)C(c2cnc3ccccn23)=C1c1cn2c3c(cccc13)CN(C(=O)N1CCOCC1)CC2
active: AC50 [1] 1.05 µM | AC50 [3] 0.00833 µM | AC50 [4] 11.8 µM | AC50 [5] 18.6 µM | IC50 [6] 18.6 µM
inactive: outcome [2]

O=C(O)c1ccc2c(c1)nc(Nc1cccc(Cl)c1)c1ccncc12
0.974: fold change ([7]; measured here: relative caspase fold change +Dox/-Dox)
active: AC50 [1] 8.33 µM | AC50 [2] 16.6 µM | AC50 [3] 7.43 µM | AC50 [4] 4.68 µM | AC50 [5] 2.95 µM | IC50 [6] 7.42 µM | viability ([10]; at 0.00122 µM, OCI-P5x cells, with rucaparib 20 µM, 100% = cells with rucaparib alone) 98.4% | viability ([10]; at 0.00488 µM, OCI-P5x cells, with rucaparib 20 µM, 100% = cells with rucaparib alone) 94% | viability ([10]; at 0.0195 µM, OCI-C5x cells, with rucaparib 10 µM, 100% = cells with rucaparib alone) 98% | viability ([10]; at 0.0195 µM, OCI-P5x cells, with rucaparib 20 µM, 100% = cells with rucaparib alone) 96% | viability ([10]; at 0.0781 µM, OCI-C5x cells, with rucaparib 10 µM, 100% = cells with rucaparib alone) 99.7% | viability ([10]; at 0.0781 µM, OCI-P5x cells, with rucaparib 20 µM, 100% = cells with rucaparib alone) 98.9% | viability ([10]; at 0.313 µM, OCI-C5x cells, with rucaparib 10 µM, 100% = cells with rucaparib alone) 96.1% | viability ([10]; at 0.313 µM, OCI-P5x cells, with rucaparib 20 µM, 100% = cells with rucaparib alone) 94.3% | viability ([10]; at 1.25 µM, OCI-C5x cells, with rucaparib 10 µM, 100% = cells with rucaparib alone) 68.3% | viability ([10]; at 1.25 µM, OCI-C5x cells, without rucaparib) 91.5% | viability ([10]; at 1.25 µM, OCI-P5x cells, with rucaparib 20 µM, 100% = cells with rucaparib alone) 74.7% | viability ([10]; at 1.25 µM, OCI-P5x cells, without rucaparib) 89.4% | viability ([10]; at 5 µM, OCI-C5x cells, with rucaparib 10 µM, 100% = cells with rucaparib alone) 43.6% | viability ([10]; at 5 µM, OCI-C5x cells, without rucaparib) 88.1% | viability ([10]; at 5 µM, OCI-P5x cells, with rucaparib 20 µM, 100% = cells with rucaparib alone) 33.3% | viability ([10]; at 5 µM, OCI-P5x cells, without rucaparib) 35.6%
0.462: SSMD [8]
7390: cell count [8]
inactive: fold change ([7]; stronger effect = lower value, cell number ratio, induced over uninduced) 0.797 | plate-normalised HSF1 focus index [8] 1.02 | z-score ([9]; MELAS cybrid survival, CellTiter-Glo 48 h, stronger effect = higher value) -0.486 | viability ([10]; at 0.000305 µM, OCI-C5x cells, with rucaparib 10 µM, 100% = cells with rucaparib alone) 103% | viability ([10]; at 0.000305 µM, OCI-C5x cells, without rucaparib) 125% | viability ([10]; at 0.000305 µM, OCI-P5x cells, with rucaparib 20 µM, 100% = cells with rucaparib alone) 103% | viability ([10]; at 0.000305 µM, OCI-P5x cells, without rucaparib) 105% | viability ([10]; at 0.00122 µM, OCI-C5x cells, with rucaparib 10 µM, 100% = cells with rucaparib alone) 119% | viability ([10]; at 0.00122 µM, OCI-C5x cells, without rucaparib) 130% | viability ([10]; at 0.00122 µM, OCI-P5x cells, without rucaparib) 111% | viability ([10]; at 0.00488 µM, OCI-C5x cells, with rucaparib 10 µM, 100% = cells with rucaparib alone) 106% | viability ([10]; at 0.00488 µM, OCI-C5x cells, without rucaparib) 118% | viability ([10]; at 0.00488 µM, OCI-P5x cells, without rucaparib) 104% | viability ([10]; at 0.0195 µM, OCI-C5x cells, without rucaparib) 126% | viability ([10]; at 0.0195 µM, OCI-P5x cells, without rucaparib) 115% | viability ([10]; at 0.0781 µM, OCI-C5x cells, without rucaparib) 116% | viability ([10]; at 0.0781 µM, OCI-P5x cells, without rucaparib) 110% | viability ([10]; at 0.313 µM, OCI-C5x cells, without rucaparib) 115% | viability ([10]; at 0.313 µM, OCI-P5x cells, without rucaparib) 107%
5180: cell count ([7]; measured here: total cells with miR-34 induction, stronger effect = lower value)
-0.116: z-score ([9]; Rieske KO mouse fibroblast survival, CellTiter-Glo 72 h)
6500: cell count ([7]; measured here: total cells without miR-34 induction)
